In the library only some 2.3% were active in any assay of this set; here they are far more common.
MBD2 inh – inhibitors of human MBD2 binding to methylated oligonucleotide | TR-FRET | inhibition, % at 4.4 µM | 0.31% of 370,000 active | AID 686964; in the data active = inhibition above about 13%
PLC-beta3 inh – blocks human PLC-beta3 enzyme activity. 0.18% of 370,000 active. inhibition, % at 12.2 µM. Q01970. Purified PLC-beta3, fluorogenic substrate, fluorescence; in the data active = inhibition above about 11%
LEDGF integ inh – blocks HIV-1 LEDGF/p75-dependent DNA integration. TR-FRET IN-LEDGF/p75 DNA integration, Eu/Cy5. inhibition, % at 3.7 µM. 0.64% of 370,000 active. AID 743269;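 active = inhibition above the screen-wide mean plus 3 SD, cut at about 13% in these data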;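 note: signal is the Cy5 over europium emission ratio at 671 and 618 nm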
UHRF1 binding – blocks human UHRF1 binding to methylated DNA; UHRF1 binding to methylated oligo, TR-FRET; 0.75% of 370,000 active; AID 687016; Q96T88; inhibition, % at 4.4 µM; in the data active = inhibition above about 21%;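 note: UHRF1 SRA domain binding a hemimethylated CpG hairpin DNA probe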
PLC-gamma1 inh – blocks human PLC-gamma1 enzyme activity. P19174. purified PLC-gamma1, fluorogenic substrate, fluorescence. inhibition, % at 12.2 µM. 0.84% of 370,000 active. AID 720700
PLCgamma1 ctr – counter-screen for PLC-beta3 inhibitors: inhibitors of human PLC-gamma1. inhibition, % at 12.3 µM. shares compounds with PLC-gamma1 inh. purified PLC-gamma1, fluorogenic substrate, fluorescence. 3.1% of 3,300 active. AID 743258
PLCb3 confirm – confirmation of human PLC-beta3 inhibitors. shares compounds with PLC-gamma1 inh. purified PLC-beta3, fluorogenic substrate fluorescence. inhibition, % at 12.3 µM. 1% of 3,300 active. AID 743261; in the data active = inhibition above about 11%
Numbers stand for hits; n = inactive; x = no result given. Cut-off read from the data, not from the text of the source, unless noted: active = inhibition above about 9.5%; inactive = the rest.

SMILES | MBD2 inh | PLC-beta3 inh | LEDGF integ inh | UHRF1 binding | PLC-gamma1 inh | PLCgamma1 ctr | PLCb3 confirm
Cc1ccccc1NC(=O)C(C)Sc1nnc(CN2CCCC2)n1Cc1ccccc1 (centres undefined) | n | n | n | n | 10 | n | n
O=S1(=O)CC(N2CCSCC2)CN1Cc1cn(Cc2ccc(C(F)(F)F)cc2)nn1 (centres undefined) | n | n | n | n | 13 | n | n
OC(c1ccccc1)(c1ccccc1)C1CCN(CCCNc2ccccc2F)CC1 | n | n | n | n | n | x | x
COC(=O)c1sc(N)c(C(=O)OC)c1CSc1nnnn1C | n | n | n | n | 9.9 | n | n
O=C(NCC1COc2ccccc2O1)c1ccc(NC(=O)c2c(Cl)cccc2Cl)cc1 (centres undefined) | n | n | n | n | n | x | x
COc1ccc(-c2c[n+](CC(=O)OC3CC(C)CCC3C(C)C)c3n2CCC3)cc1 (centres undefined) | n | n | n | n | n | x | x
Cc1nc2sccn2c(=O)c1S(=O)(=O)Nc1ccc(N2CCN(C(=O)C(C)C)CC2)cc1 | n | n | n | n | 12 | n | n
O=C(NC1=C(Nc2ccc(Cl)cc2)C(=O)c2ccccc2C1=O)c1ccccc1 | n | n | n | n | n | x | x
Nc1cccnc1Sc1ccc(Cl)cc1 | n | n | n | n | n | x | x
O=C(O)CCCNS(=O)(=O)c1ccc(F)cc1 | n | n | n | n | 9.7 | n | n
O=C(CCNS(=O)(=O)c1ccccc1C(F)(F)F)NNC(=O)C1COc2ccccc2O1 (centres undefined) | n | n | n | n | n | x | x
CC(C)(C)NC(=O)[C@H](c1cccnc1)N(C(=O)c1ccco1)c1ccc(C(C)(C)C)cc1 | n | n | n | n | n | x | x
COc1ccc(C(=O)Nc2ccc3c(c2)nc(CN2CCN(C(C)=O)CC2)n3C)cc1 | n | 11.4 | n | n | n | n | n
COc1cc(-c2ccc(NC(=O)CN3CCC(C)CC3)c(OC)c2)ccc1NC(=O)CN1CCC(C)CC1 | n | n | n | n | 10 | n | n
O=C(OC12CCCN(C1)/C(=C/c1ccccc1)C2)C1CCCC1 (centres undefined) | n | n | n | n | n | x | x
COc1cc(OC)c(C(=O)Oc2ccc3c(c2)OCO3)cc1OC | n | n | n | n | 11.3 | n | n
COc1ccc(C(=O)Oc2ccc3c(c2)OCO3)cc1OC | n | n | n | n | n | x | x
CCn1c(COc2ccccc2C)nnc1SCC(=O)N1CCCCC1 | n | n | n | n | 14 | n | n
O=C(Nc1ccccc1)Nc1nc2ncccn2c1-c1ccc(F)cc1 | n | n | n | n | n | x | x
CCOC(=O)/C(C#N)=C1/C=CN(C)C=N1 | n | n | n | n | 10 | 14 | n
CC[C@H](CCCc1ccc(OC)cc1)CCC(=O)N1CCOCC1 | n | n | n | n | n | x | x
CSc1cccc(NC(=O)CN(c2cccc(C)c2)S(C)(=O)=O)c1 | n | n | n | n | 11 | n | n
O=C(Cn1c(NCCCO)nc2ccccc21)c1ccc(Br)cc1 | n | 12 | n | n | n | n | n
CCCCNC(=O)C1CC(=O)N(C2CCCC2)C1 (centres undefined) | n | n | n | n | 12 | n | n
Oc1ccc(/C=C/c2cc(O)cc(O)c2)cc1 | n | n | n | n | n | x | x
CCC(=O)Nc1cccc(NC(=S)NC(=O)c2ccccc2Cl)c1 | n | n | n | n | n | x | x
COc1ccc(-c2csc(N(CC3CCCO3)C(=O)c3ccc(C)cc3)n2)cc1 (centres undefined) | n | n | n | n | 14.4 | n | n
O=[N+]([O-])c1ccc(NCCCN2CCC(C(O)(c3ccccc3)c3ccccc3)CC2)cc1 | n | n | n | n | 13 | n | n

Source: PubChem BioAssay
